Our source for the growth values is PubChem BioAssay (NCI).

Compounds without any hit were thinned out: in the full panel of roughly 83,000, 20% have a hit.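 48-hour exposure, single concentration, 96-well plates; percent growth endpoint where 0 means no net growth. Active: below 10.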 Values without a mark were called inactive. Calls of active or inactive are those of the source.

Among the test systems are DU-145 prostate; K-562 leukemia; MALME-3M melanoma; MDA-MB-231 breast; RXF 393 renal; SF-268 CNS; SF-295 CNS; SF-539 CNS; UACC-257 melanoma; M14 melanoma; HCT-15 colon; HT29 colon; SNB-75 CNS; SNB-19 CNS; U251 CNS; PC-3 prostate; SK-MEL-5 melanoma; UACC-62 melanoma; LOX IMVI melanoma; SK-MEL-28 melanoma.
Holding throughout (assay): NCI-60 one-dose screen, 48 h (100 = growth as untreated, 0 = no growth, -100 = all killed)
Common to all, as to details: 10 µM unless noted

Consider `Oc1c(Br)cc(Br)c2ccc(Cn3cc(-c4ccc(C(F)(F)F)cc4)nn3)nc12`, for which the growth in the assay with DU-145 prostate was 46.2%; with K-562 leukemia it was 6.39% (active); in the assay with MALME-3M melanoma, 16.7%; with MDA-MB-231 breast, 96.3%; with RXF 393 renal it was 1.8% (active); with SF-268 CNS, 85.7%. The growth in the assay with SF-295 CNS was 105%; with SF-539 CNS it was 56.2%; with UACC-257 melanoma, 54.9%; in the assay with M14 melanoma, 48.6%; with HCT-15 colon, 25.2%; in the assay on HT29 colon, 59%. The growth is 77.2% with SNB-75 CNS; 94% in the assay with SNB-19 CNS; 102% in the assay on U251 CNS; 77.6% in the assay with PC-3 prostate; 98.2% in the assay on SK-MEL-5 melanoma; 67.8% in the assay on UACC-62 melanoma. The growth is 11.5% in the assay on LOX IMVI melanoma and 48.1% in the assay with SK-MEL-28 melanoma.

With `COCCOc1cc2ncnc(N3CCN(c4cc(S(C)(=O)=O)c(C)cc4Cl)CC3)c2cc1OCCOC`, the growth in the assay on DU-145 prostate was 96.8%; with K-562 leukemia, 88.9%; with MALME-3M melanoma it was 87%; in the assay on MDA-MB-231 breast it was 96%; in the assay on RXF 393 renal, 99.7%; in the assay on SF-268 CNS, 91.8%. The growth in the assay with SF-295 CNS was 90.5%; in the assay on SF-539 CNS, 92%; in the assay with UACC-257 melanoma, 91.1%; with M14 melanoma, 111%; in the assay with HCT-15 colon, 95.7%; in the assay on HT29 colon, 94.4%. Moreover, the growth was 98.8% with SNB-75 CNS; 96.8% with SNB-19 CNS; 85.3% with U251 CNS; 81.5% with PC-3 prostate; 77% in the assay on SK-MEL-5 melanoma; 94.2% in the assay on UACC-62 melanoma. The growth was 93.5% with LOX IMVI melanoma and 107% in the assay on SK-MEL-28 melanoma.

On to `COc1ccc(C/C(C)=C(/c2ccc(OCCN(C)C)cc2)c2ccc(OC(=O)NCc3ccccc3)cc2)cc1`, for which the growth in the assay on DU-145 prostate was 81.1%; in the assay with K-562 leukemia, -29.2% (active); in the assay with MALME-3M melanoma it was 88.5%; in the assay with MDA-MB-231 breast it was 57.9%; with RXF 393 renal it was 60.3%; in the assay on SF-268 CNS it was 72.9%. Further, the growth in the assay with SF-295 CNS is 88%; in the assay with SF-539 CNS it was 88.9%; with UACC-257 melanoma, 75.8%; in the assay with M14 melanoma, 25.1%; in the assay with HCT-15 colon it was 24.3%; with HT29 colon, -13.7% (active). Further, the growth with SNB-75 CNS is 77.7%; with SNB-19 CNS, 85.6%; with U251 CNS it was 45.7%; in the assay with PC-3 prostate, 68.4%; with SK-MEL-5 melanoma, 63.1%; in the assay with UACC-62 melanoma, 69.3%. For the same molecule, the values for the growth with LOX IMVI melanoma and with SK-MEL-28 melanoma were -12% (active) and 54.6%, respectively.

On to `COc1ccc2cc1Oc1ccc(cc1)C[C@H]1c3c(cc4c(c3Oc3cc5c(cc3OC)CCN(C)[C@@H]5C2)OCO4)CCN1C`, for which the growth was 59.6% with DU-145 prostate; -2.72% (active) in the assay with K-562 leukemia; -46.1% (active) in the assay with MALME-3M melanoma; -5.97% (active) in the assay with MDA-MB-231 breast; -18.7% (active) in the assay on RXF 393 renal; 36.4% in the assay on SF-268 CNS. In addition, the growth in the assay with SF-295 CNS is 58.1%; in the assay on SF-539 CNS, -55.7% (active); in the assay on UACC-257 melanoma, -78.4% (active); with M14 melanoma, -86.2% (active); in the assay with HCT-15 colon it was 27%; with HT29 colon, 4.38% (active). Also, the growth in the assay with SNB-75 CNS was 71.4%; in the assay with SNB-19 CNS, 75.9%; in the assay with U251 CNS, 26.8%; with PC-3 prostate, 43.9%; in the assay on SK-MEL-5 melanoma, -97% (active); with UACC-62 melanoma, 34.4%. Further, the growth in the assay on LOX IMVI melanoma is -41.7% (active); with SK-MEL-28 melanoma, -54.9% (active).

Turning to `N#C/C(=C\c1c(-c2ccccc2)[nH]c2ccccc12)C(N)=O`, the growth is 108% in the assay on DU-145 prostate; 24% in the assay with K-562 leukemia; 93% in the assay on MALME-3M melanoma; 71.6% in the assay with MDA-MB-231 breast; 122% in the assay on RXF 393 renal; 97.3% in the assay with SF-268 CNS. Besides, the growth in the assay with SF-295 CNS was 99.7%; with SF-539 CNS it was 71%; with UACC-257 melanoma, 105%; in the assay with M14 melanoma, 68.9%; in the assay with HCT-15 colon, 56.4%; in the assay with HT29 colon, 67.4%. The growth is 32.5% with SNB-75 CNS; 89.6% with SNB-19 CNS; 79.6% in the assay with U251 CNS; 69.8% in the assay with PC-3 prostate; 64.7% with SK-MEL-5 melanoma; 58.9% with UACC-62 melanoma. Also, the results for the growth with LOX IMVI melanoma and in the assay with SK-MEL-28 melanoma were 76.2% and 97.6%, respectively.

`O=C(/C=C/c1ccco1)Nc1ncc(Cc2cccc(C(F)(F)F)c2)s1`: the growth is 10.5% with DU-145 prostate; 4.59% (active) in the assay on K-562 leukemia; 5.43% (active) in the assay with MALME-3M melanoma; 25.5% with MDA-MB-231 breast; -8.57% (active) in the assay on RXF 393 renal; 33.2% with SF-268 CNS. For the same molecule, the growth was -20.5% (active) with SF-295 CNS; -39.8% (active) in the assay with SF-539 CNS; 25.4% in the assay with UACC-257 melanoma; -10.2% (active) in the assay on M14 melanoma; 10.9% in the assay with HCT-15 colon; 3.46% (active) in the assay with HT29 colon. Moreover, the growth with SNB-75 CNS is -1.69% (active); with SNB-19 CNS, 34.3%; in the assay with U251 CNS it was 5.08% (active); in the assay on PC-3 prostate it was 17%; in the assay on SK-MEL-5 melanoma it was 12.5%; in the assay with UACC-62 melanoma, 5.19% (active). The growth in the assay with LOX IMVI melanoma was 5.43% (active); with SK-MEL-28 melanoma, 46.4%.

In the case of `Nc1c(C(=O)Nc2ccccc2F)sc2nc3c(cc12)CCCC3`, the growth in the assay on DU-145 prostate is 26.8%; in the assay on K-562 leukemia it was 14.1%; with MALME-3M melanoma it was 62.9%; with MDA-MB-231 breast it was 45.1%; in the assay with RXF 393 renal, 39.2%; in the assay with SF-268 CNS, 50.4%. In addition, the growth in the assay with SF-295 CNS is 21.9%; in the assay on SF-539 CNS, 6.85% (active); in the assay on UACC-257 melanoma, 61.6%; with M14 melanoma it was 33.5%; in the assay on HCT-15 colon it was 28.7%; in the assay with HT29 colon, 11.3%. The growth in the assay on SNB-75 CNS was 37.5%; in the assay on SNB-19 CNS, 33.7%; in the assay on U251 CNS it was 26.7%; in the assay with PC-3 prostate, 27.7%; with SK-MEL-5 melanoma, 15.5%; in the assay with UACC-62 melanoma it was 26.7%. Besides, the results for the growth in the assay with LOX IMVI melanoma and with SK-MEL-28 melanoma were 40.5% and 73.7%, respectively.

On to `O=C1Nc2ccc(C(=O)O)cc2/C1=N/c1nnc(Sc2ccccc2)s1`, for which the growth is 110% in the assay with DU-145 prostate; 96.2% in the assay on K-562 leukemia; 113% in the assay on MALME-3M melanoma; 106% in the assay with MDA-MB-231 breast; 117% with RXF 393 renal; 96.4% in the assay on SF-268 CNS. Besides, the growth in the assay with SF-295 CNS was 102%; in the assay with SF-539 CNS, 96.8%; in the assay with UACC-257 melanoma, 107%; in the assay with M14 melanoma it was 104%; in the assay on HCT-15 colon, 104%; with HT29 colon it was 115%. Further, the growth in the assay with SNB-75 CNS is 94.2%; in the assay on SNB-19 CNS it was 102%; with U251 CNS it was 98%; in the assay on PC-3 prostate, 104%; with SK-MEL-5 melanoma, 104%; in the assay on UACC-62 melanoma, 99%. The results for the growth in the assay on LOX IMVI melanoma and in the assay on SK-MEL-28 melanoma were 96.3% and 112%, respectively.
